# Test results as given in PubChem BioAssay AID1851 (National Center for Advancing Translational Sciences (NCATS), 2009).
# Among all 16,000 compounds or so, about 5,700 (36%) were called active. Inconclusive results (about 24%) are left out. The call rests on the fitted dose curve; in most records, active means well fitted curve in the direction sought with a large enough effect; inconclusive means small, poorly fitted or top-dose-only effect, or effect the other way; inactive means no such curve, though single readings can be large or run the other way. The list shows a part of the results.
# Molecular target: Cytochrome P450 1A2 (Homo sapiens) (UniProt P05177)
# Assay: Cytochrome panel assay with activity outcomes
# Settings: recombinant CYP, pro-luciferin dealkylation, luminescence, p450-cyp1a2; series mostly up to 57.1 µM
# On the % scale 0 is the no-effect control and ±100 the full control effect.
# Cytochrome P450 1A2 (Homo sapiens), sequence (P05177 whole entry, looked up): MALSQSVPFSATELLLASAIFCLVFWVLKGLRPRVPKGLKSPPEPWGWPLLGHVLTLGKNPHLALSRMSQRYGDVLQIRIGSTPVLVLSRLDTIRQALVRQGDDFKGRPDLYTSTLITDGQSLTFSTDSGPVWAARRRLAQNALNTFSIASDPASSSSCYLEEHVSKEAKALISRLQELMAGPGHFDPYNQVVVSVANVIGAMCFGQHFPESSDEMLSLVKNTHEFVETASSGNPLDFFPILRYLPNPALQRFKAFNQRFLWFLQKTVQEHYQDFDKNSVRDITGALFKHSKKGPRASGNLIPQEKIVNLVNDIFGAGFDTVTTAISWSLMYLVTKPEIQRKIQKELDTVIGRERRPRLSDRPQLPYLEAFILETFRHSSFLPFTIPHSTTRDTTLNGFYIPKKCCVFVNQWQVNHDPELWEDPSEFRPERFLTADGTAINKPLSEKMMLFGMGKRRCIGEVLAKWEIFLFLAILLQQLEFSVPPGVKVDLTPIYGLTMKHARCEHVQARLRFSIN
Compound,AC50,"activity, negative = inhibition"
Cc1[nH]c(N)nc(=S)c1CCC(=O)O,,-11.2% [at 11.4 µM] (inactive)
O=c1c(-c2ccc(F)cc2)nc2cnc(N3CCOCC3)nc2n1C1CC1,inactive,
CN(C)C(=O)c1ccc(-c2ccc3ncnc(Nc4ccc(F)cc4)c3c2)cc1,20 µM (active),
O=C(c1cccc(F)c1)N1CCC[C@@]2(CCN(c3cccc(-c4ccccc4)c3)C2)C1,15.8 µM (active),
O=C(Nc1ccccc1)c1ccccc1CC[N+](=O)[O-],15.8 µM (active),
Clc1cccc(Cl)c1NC1=NCCN1,inactive,
CC(C)=CCC/C(C)=C/CO/N=C1/[C@H]2O[C@@H]2[C@@H](O)[C@H]2[C@H]1CCn1c(=O)n(Cc3cc4c(cc3Cl)OCO4)c(=O)n12,,-2.22% [at 11.4 µM] (inactive)
COC(=O)[C@@]1(Cc2ccc(F)cc2)[C@H]2c3cc(C(=O)N4CCCC4)n(Cc4ccc(OC(F)(F)F)cc4)c3C[C@H]2CN1C(=O)c1ccccc1,inactive,
CCC(=O)Nc1cccc(-c2nnc(-c3cccc(NC(=O)CC)c3)o2)c1,inactive,
CCn1c(SCC(=O)NC2CCCc3ccccc32)nnc1-c1cccs1 (stereo not drawn),inactive,
COc1ccc(-n2c(=O)c(-c3cn(C)c4ccccc34)nc3cnc(N4CCNCC4)nc32)cc1,15.8 µM (active),
COc1ccc2c(Cl)cc(NC(=S)Nc3ccccc3)nc2c1,0.398 µM (active),
O=C(O)c1ccccc1-c1ccccc1C(=O)Nc1ccc2c(c1)Cc1ccccc1-2,,-7.14% [at 2.29 µM] (inactive)
CN1CCc2c(c3ccccc3n2C)C1,12.6 µM (active),
COc1ccc(O[C@H]2C=C[C@@H](c3ccccc3)O[C@H]2COC(=O)CC/C(C)=N\O[C@@H](C)CN2CCCCc3nc(C)c(C)cc32)cc1,,-2.12% [at 11.4 µM] (inactive)
O=C(N/N=C/c1ccc(Sc2nc3ccccc3s2)c([N+](=O)[O-])c1)c1ccccn1,inactive,
c1ccc(CNc2cc(-c3ccoc3)ncn2)cc1,25.1 µM (active),
C[C@H](C(=O)c1ccccc1)[C@@H](c1ccccc1)N1CCOCC1,,-14.9% [at 11.4 µM] (inactive)
Nc1ccc(S(=O)(=O)Nc2cnc3ccccc3n2)cc1,inactive,
CC1CCN(CCc2nc3cc(NC(=O)NC4CCCCC4)ccc3n2C)CC1,inactive,
COc1cc2nc(N3CCN(C(=O)c4ccco4)CC3)nc(N)c2cc1OC,,-13.1% [at 25.6 µM] (inactive)
CN(C)c1ncc2nc(-c3ccccc3)c(=O)n(C)c2n1,1 µM (active),
C=CCNCCOCCOc1ccc(C)cc1[N+](=O)[O-],0.794 µM (active),
Cn1c(=O)c2[nH]c(CCS)nc2n(C)c1=O,,-15.3% [at 11.4 µM] (inactive)
Cc1nn(CCc2n[nH]c(=S)n2-c2ccc(F)c(Cl)c2)c(C)c1[N+](=O)[O-],inactive,

Compound,AC50,"activity, negative = inhibition"
O=C1C(C2=NC(C(=O)O)C3C(=O)N(c4ccc(Cl)cc4)C(=O)C23)=C(O)c2ccccc21 (stereo not drawn),inactive,
CC(Sc1nnc(Cc2cccs2)n1C1CCCCC1)C(N)=O (stereo not drawn),inactive,
COc1ccc([N+](=O)[O-])cc1COc1ccc2c(-c3ccccc3)cc(=O)oc2c1,inactive,
CN1CCN(C2CC(=O)N(Cc3ccc(N4CCCC4=O)cc3)C2=O)CC1 (stereo not drawn),inactive,
COC(=O)c1nn(-c2ccccc2)c(-c2ccccc2)c1C(=O)c1ccccc1,inactive,
CCNc1ncc2nc(CCc3ccccc3)c(=O)n(CCOC)c2n1,2 µM (active),
COc1cccc(/C=N/n2c(=S)n(C)c3cc(C)c(C)cc32)c1OC,2.24 µM (active),
O=C(N/N=C/c1ccc2c(c1)OCO2)/C(=C/c1ccc2c(c1)OCO2)NC(=O)c1ccccc1,inactive,
COc1ccc(/C=C2\OC(=O)c3c(OC)cccc32)cc1OC,3.16 µM (active),
CS(=O)(=O)N1CCC2(CCCN(c3ccncc3)C2)CC1,inactive,
CC1=N/C(=C\c2ccc([N+](=O)[O-])cc2)C(=O)N1c1ccc(Cl)cc1,inactive,
CCOC(=O)c1c(-c2ccccc2)csc1NC(=O)c1cccc(N2C(=O)CCC2=O)c1,8.91 µM (active),
CC(C)(C)c1ccc(S(=O)(=O)/C=C\C#N)cc1,1.58 µM (active),
CN(C)CCOC(=O)C1(c2ccccc2)CCOCC1,inactive,
Oc1cc(O)c2c(c1)O[C@@H](c1ccc(O)c(O)c1)[C@H](O[C@@]1(c3cc(O)c(O)c(O)c3)Oc3cc(O)cc(O)c3[C@H](O)[C@@H]1O)C2,,-13.3% [at 11.4 µM] (inactive)
COC(=O)[C@@]1(Cc2ccccc2)[C@H]2c3cc(C(=O)N4CCCC4)n(Cc4ccsc4Br)c3C[C@H]2CN1C(=O)c1ccccc1,inactive,
COC(=O)NCC(c1cccnc1)N1CCN(c2ccccc2OC)CC1 (stereo not drawn),inactive,
O=C(Nc1ccnc(-c2cccnc2)n1)c1cccc(Cl)c1Cl,0.562 µM (active),
Cc1ccc(-c2nc(-c3nccc4ccccc34)oc2-c2ccccc2)cc1,2.51 µM (active),
O=C(NC(=S)N(CCCCO)C1CCCCC1)c1sc2ccccc2c1Cl,1.26 µM (active),
C=CCSc1nc2c(sc3nc(C)cc(C)c32)c(=O)[nH]1,1.12 µM (active),
c1ccc(-c2n[nH]c(-c3ccccc3)c2-c2nc3ccccc3[nH]2)cc1,8.91 µM (active),
Cc1cc(C)c(Cn2cnc(-c3ccc([N+](=O)[O-])cc3)c2)c(C)c1,15.8 µM (active),
CCC(=O)O[C@@H]1[C@H](C)O[C@H](O[C@H]2[C@@H](N(C)C)[C@H](O)[C@@H](O[C@@H]3[C@@H](CC=O)C[C@@H](C)[C@@H](O)/C=C\C=C/C[C@@H](C)OC(=O)C[C@@H](OC(=O)CC)[C@H]3OC)O[C@H]2C)C[C@]1(C)O,,-13.6% [at 25.6 µM] (inactive)
CCCCc1cc2ccccc2c(OCCN(C)C)n1,0.0794 µM (active),

Compound,AC50,"activity, negative = inhibition"
CC1CCN(CCOc2cc(Cl)ccc2Cl)CC1,8.91 µM (active),
O=C(Cc1c[nH]c2ccccc12)OCC(=O)c1ccccc1,12.6 µM (active),
Cc1ccc(OCC(=O)NNC(=O)c2cc3ccccc3o2)cc1,inactive,
O=C(c1csnn1)N1CCC2(CC1)CN(c1ccccc1)C2,inactive,
Cc1c(Cl)c([N+](=O)[O-])nn1Cc1ccc(C(=O)N/N=C\c2cccc(Br)c2)o1,3.16 µM (active),
O=C(c1cc(-c2cccs2)on1)N1CCN(c2ccc(F)cc2)CC1,2.82 µM (active),
Oc1cc(O)cc(/C=C\c2ccc(O)c(O)c2)c1,5.01 µM (active),
Cc1nc2ncnn2c(C)c1CCC(=O)N1CCN(C(=O)c2ccco2)CC1,inactive,
Cn1c(C[C@@H](O)c2nc3ccccc3n2C)nc2ccccc21,,-2.56% [at 2.29 µM] (inactive)
Cc1cccc(Sc2c([N+](=O)[O-])ncn2C)n1,inactive,
COCCn1c(=O)c(CCc2ccccc2)nc2cnc(N(C)C)nc21,1.26 µM (active),
Cc1cc(C)c(C#N)c(SCc2cc3c(cc2Cl)OCO3)n1,2.24 µM (active),
C[N+]1(C)CCC(OC(=O)C(c2ccccc2)c2ccccc2)CC1,inactive,
O=C(N/N=C/c1ccc(F)cc1)c1ccc(Br)cc1,0.794 µM (active),
COc1ccc(S(=O)(=O)N2CCN(CC(=O)Nc3cc(OC)cc(OC)c3)CC2)cc1,22.4 µM (active),
COCCNC(=O)CSc1nc2cc(OC)c(OC)cc2c(=O)n1Cc1ccco1,inactive,
CN(C)Cc1ccccc1-c1nc(NCc2cccs2)c2ccccc2n1,1 µM (active),
COc1cccc(-c2cc(NCc3cccs3)ncn2)c1,1.26 µM (active),
CC(C)=CCC/C(C)=C/CO/N=C1/C[C@@H](O)[C@@H](O)[C@@H]2[C@@H]3C(=O)N(Cc4ccc5c(c4)OCO5)C(=O)[C@H]3CC[C@H]12,,-9.49% [at 11.4 µM] (inactive)
COc1ccccc1C1=NOC(COC(=O)c2ccc3ccccc3n2)C1 (stereo not drawn),14.1 µM (active),
Cc1ccc(-c2cccc(OC(=O)c3ccccc3F)c2)cc1,1.26 µM (active),
CCN1CCN(c2nc3c(c(=O)[nH]c(=O)n3C)n2CCCSc2ncccn2)CC1,inactive,
CNC(=O)[C@@H]1O[C@@H](n2cnc3c(NCc4cccc(I)c4)ncnc32)[C@H](O)[C@@H]1O,inactive,
COc1ccc(NS(=O)(=O)c2ccc(I)cc2)cc1N1CCN(C)CC1,inactive,
CC(C)NC(=O)CC(=O)N/N=C/c1ccc(Br)cc1,1.41 µM (active),

Compound,AC50,"activity, negative = inhibition"
CNc1ncncc1-c1ccccc1C(F)(F)F,inactive,
Cc1c(Nc2cc(N3CCCC(C)C3)c3nonc3c2[N+](=O)[O-])c(=O)n(-c2ccccc2)n1C (stereo not drawn),inactive,
O=C(O)c1cccc(C(=O)O)c1S(=O)Cc1ccccc1 (stereo not drawn),,-2.43% [at 11.4 µM] (inactive)
O=C(c1ccc([N+](=O)[O-])cc1)n1nc(-c2ccccc2)nc1NCc1ccccc1,7.08 µM (active),
CN(CCc1ccccn1)c1ccc2c(c1)Cc1ccccc1-2,0.631 µM (active),
COc1ccc(-c2cnnc(CCCn3ccnc3-c3ccccc3)n2)cc1,,-12.1% [at 11.4 µM] (inactive)
COc1ccccc1NC(=O)CN1CCN(C2c3ccccc3-c3ccccc32)CC1,15.8 µM (active),
CCOc1ccc2ccccc2c1C(=O)N[C@@H]1C(=O)N2[C@@H]1SC(C)(C)[C@@H]2C(=O)O,inactive,
O=C(Nc1cccc2ncccc12)c1ccc(-c2ccc(Br)cc2)o1,0.501 µM (active),
CCOC(=O)C1CCCN(c2ncnc3c2cnn3-c2cccc(C)c2)C1 (stereo not drawn),14.1 µM (active),
CCC(C)N1C(=O)S/C(=C/c2ccc(Sc3nc4ccccc4[nH]3)o2)C1=O (stereo not drawn),2 µM (active),
CCOc1c2ccc(C(=O)NCc3ccco3)cc2nn1CC,2.51 µM (active),
COc1ccc(NC(=O)CCNS(=O)(=O)c2ccc3c(c2)c(=O)n(C)c(=O)n3C)cc1,inactive,
CCN(CC(=O)Nc1ccc([N+](=O)[O-])cc1OC)c1ccccc1,12.6 µM (active),
CCCc1nnc(NC(=O)CN2C(=O)C3C4C=CC(C4)C3C2=O)s1 (stereo not drawn),inactive,
CS(=O)(=O)Nc1cccc(-c2nccc(-n3ccnc3)n2)c1,0.2 µM (active),
O=C(O)CC[C@@H](C(=O)O)N1C(=O)c2ccccc2C1=O,inactive,
O=C(NNC(=O)c1cc2cc3ccccc3nc2s1)c1cccc(C(F)(F)F)c1,inactive,
COc1ccc(-n2c(SC)nc(O)c(Cc3ccccc3)c2=O)cc1,inactive,
COc1ccc(/C(O)=C2\C(=O)C(=O)N(c3cc(C)on3)C2c2ccc(OC)c(OC)c2)cc1OC (stereo not drawn),inactive,
O=S(=O)(N/N=C\c1cn(-c2ccccc2)nc1-c1ccccc1)c1ccccc1,3.55 µM (active),
COCCn1c(=O)c(-c2cccs2)nc2cnc(N(C)C)nc21,2 µM (active),
CN(C)CCCn1c2ccccc2c2cnccc21,,-20% [at 2.29 µM] (inactive)
